Out of some 69,000 compounds screened, about 8,600 (12%) showed an effect of 50% or more. The list comes from a sample in which strong results are over-represented; it also holds similar structures and randomly drawn compounds.

This assay deals with Plasmodium berghei. The experiment in a line: Screen against P. berghei liver stage (PbLuc), transformed with Luciferase, at 10uM. The format is functional, HepG2. The settings on record: tested at 10 uM.
With `O=c1c2cccc(C(F)(F)F)c2ncn1C1CCNC1` (stereo unspecified), the INHIBITION amounted to 53.6%.
On to `O=C(NS(=O)(=O)c1ccc(C2CCCCC2)cc1)C1COCCO1` (stereo unspecified), for which the INHIBITION was 46.4%.
Take `CCOc1ccccc1-c1cc(N)[nH]n1`: the INHIBITION was 16.2%.
As for `CCOc1cncc(N2CCOCC2)n1`, the INHIBITION turned out to be 35.4%.
On to `Cc1nn(C)c(C)c1CCC(=O)N(C)Cc1ccc2nsnc2c1`, for which the INHIBITION was -18.3%.
The figure for `CO[C@H]1C[C@@H](O)C12CCN(C(=O)CCCOc1ccccc1)CC2` is 72.3%; for `O=C(NCc1cc(-c2ccccc2)no1)NC1CCCCNC1=O` (stereo unspecified) it is -24.8%.
In the case of `Cc1ncsc1CCN(C)Cc1ccc(Br)o1`, the INHIBITION is 47.1%.
The figure for `CC(C(=O)NC1CC1)N1CCN(Cc2ccn(C)c(=O)c2)CC1` (stereo unspecified) is 7.42%; for `O=C(N1CCCC1)N1CCC(Nc2ccncn2)CC1` it is 34.1%; for `Cn1cc(C(=O)N2C[C@H]3CC(Oc4ccccc4)C[C@H]3C2)cn1` (stereo partly specified) it is 3.92%.
With `Cc1cc(C)cc(OCC(=O)N2CCC2)c1`, the INHIBITION turned out to be -5.22%.
For `O=C(CCc1ccsc1)N1CCCC(N2CCNC2=O)C1` (stereo unspecified) the value was -5.26%.
Regarding `Cc1noc(C)c1S(=O)(=O)N(C)Cc1nn(C)c(Cl)c1Cl`, the INHIBITION is listed as 15.9%.
Turning to `c1ccc2sc(CN3CCOC(Cn4cccn4)C3)nc2c1` (stereo unspecified), the INHIBITION is recorded as 72.4%.
For `CNCC(=O)N1CCCC1c1nc(C(C)C)no1` (stereo unspecified) the value was 6.33%; for `Cn1cc(C2CCCN2CCCn2c(=O)oc3ccccc32)cn1` (stereo unspecified), 1.84%; for `Cc1cn2c(n1)C(CNCc1cccc3c1OCO3)CCC2` (stereo unspecified), 62%.
As for `Cc1cc(-c2cnn(CCNC(=O)CCn3cccn3)c2C2CC2)on1`, the INHIBITION is -1.85%.
On to `Oc1nnc(-c2cccs2)c2sc(N3CCCCC3)nc12`, for which the INHIBITION is 54.3%.
The figure for `CCCN1CCCCC1C(=O)Nc1ccc(-c2nnc[nH]2)cc1` (stereo unspecified) is -28.6%; for `Cc1ccc(CNc2cc(C(=O)N3CCOCC3)nc(C)n2)cc1` it is -3.72%.
The figure for `Cc1cccc(C(=O)N2CC(=O)N(c3ccccc3Cl)CC2C)n1` (stereo unspecified) is 28.2%; for `COc1cc(N2C[C@H](C(=O)NC3CC3)[C@@H]3CCO[C@@H]3C2)ncn1` it is 12.7%; for `Cc1ccc(C(=O)N2CCO[C@H]3[C@H](OCCN(C)C)CC[C@@H]32)cn1` it is -9.26%.
In the case of `C[C@@H](NC(=O)c1cccnc1)c1onc(-c2ccccc2)c1C(=O)O`, the INHIBITION came out at 7.5%.
For `Cc1cc(=O)n(CC(=O)NCC2CCCO2)c(-c2ccc(F)cc2)n1` (stereo unspecified) the value was 50.1%.
As to `O=C(c1ccnnc1)N1C[C@@H]2C[C@@H](c3nc(C4CC4)cs3)O[C@@H]2C1`, the INHIBITION was -60.2%.
Turning to `Cc1nc(NC(=O)N(C)Cc2ccoc2)nn1C`, the INHIBITION worked out at -10.9%.
For the compound `CCOC1CC2(CCN(C(C)=O)CC2)c2cc(F)ccc21` (stereo unspecified), the INHIBITION is given as -33.9%.
Turning to `CNC(=O)[C@@H]1C[C@@H](NC(=O)Cc2nonc2C)CN1Cc1sccc1C`, the INHIBITION came out at 51.5%.
For `COCCC1(CO)CCCN(C(=O)c2cc(=O)[nH]c(=O)[nH]2)C1` (stereo unspecified), the INHIBITION is on record as 0.33%.
Regarding `CC(O)CN(Cc1cccc(C(=O)N(C)C)c1)c1ccccc1` (stereo unspecified), the INHIBITION worked out at 60.5%.
For `CN(C)c1nccc(C2CCCN2S(=O)(=O)c2cn(C)cn2)n1` (stereo unspecified) the value was 12.3%; for `Cc1nc(CN2CCC23CCN(C(=O)c2ccncc2)CC3)cs1`, 12.7%.
`NC(=O)c1cc2c(nc1Oc1cccc(CN3CCCC3)c1F)CCC2`: the INHIBITION is reported as 62.1%.
`Cc1cccc(CS(=O)(=O)c2nnc([C@@H](N)Cc3ccccc3)o2)c1`: the INHIBITION is on record as 23.1%.
On to `COc1ccc2[nH]c(=O)c(CN(C)C(C)c3ccccn3)cc2c1` (stereo unspecified), for which the INHIBITION turned out to be -3.55%.
For the compound `CCCOc1cccc(OCc2ccon2)c1`, the INHIBITION is reported as 91.3%.
For `Cc1ccc(CN(Cc2cccnc2)C2CC(C)(C)NC(C)(C)C2)s1`, the INHIBITION is given as 42.1%.
On to `CC(=O)c1cccc(-c2c[nH]c(C)n2)c1`, for which the INHIBITION is -30.5%.
Take `CCC(C)CS(=O)(=O)NC(=O)C1CC1` (stereo unspecified): the INHIBITION is 2.39%.
For the compound `CCN1CCC2(CC1)CN(CCO)c1ccccc12`, the INHIBITION came to -7.94%.
For `N#Cc1c(Cl)nsc1NCCCN1C(=O)COc2ccccc21` the value was 62.4%; for `Cc1cnn(CC(C)NCc2ccccc2OCc2cccnc2)c1` (stereo unspecified), 13.3%.
Regarding `CC1CCCN(C(=O)Nc2ccc(F)c(C(N)=O)c2)C1` (stereo unspecified), the INHIBITION is on record as 23.6%.
The figure for `CC(C)CN1C(=O)C2(CCN(Cc3cccs3)C2)c2ccccc21` (stereo unspecified) is 20.4%; for `CCNc1cc2c(nn1)CCN(C(=O)c1ccc(-n3cccn3)nc1)C2` it is -5.26%; for `Cc1csc(N2CCN(Cc3cnc(C)s3)CC2C)n1` (stereo unspecified) it is 21.6%.
Regarding `Cn1nc(C2CNCCO2)cc1CCOc1cccc(C(F)(F)F)c1` (stereo unspecified), the INHIBITION is 37.8%.
In the case of `Cc1cc(CN2CC[C@H]3C[C@H](c4nccs4)O[C@@H]3C2)no1`, the INHIBITION is listed as 25%.
In the case of `CCN1CCN(C2CCN(Cc3nc(C4CC4)no3)CC2)C1=O`, the INHIBITION is on record as 33.8%.
With `Cc1nn(C)c2c(NCc3cccnc3)nc(C3CC3)nc12`, the INHIBITION was 35.1%.
For `Cn1c(CN2CCCc3cc(F)cc(F)c32)cc(=O)n(C)c1=O`, the INHIBITION was 12.8%.
In the case of `COc1ncccc1C(=O)N1CCC2(CC1)CC(OC)CO2` (stereo unspecified), the INHIBITION was found to be 25.8%.
As for `Cc1ccc2c(c1)c(C)cc(=O)n2CCC#N`, the INHIBITION came to 11.2%.
Regarding `O=C(Cc1ccc2c(c1)CCC2)NCCNc1ncccn1`, the INHIBITION is 45.9%.
For the compound `CCCN(CC)C(=O)c1cc2c(c3ccccc3n2C)n1C(=O)N(C)C`, the INHIBITION was 11.9%.
For the compound `Cc1nnc(N2CC[C@H]3C[C@@H](C(=O)NC4CCCC4)O[C@H]3C2)s1`, the INHIBITION stood at 61.4%.
With `CCn1nc(C)c(NC(=O)CCn2ncc3cc(C)ccc32)c1C`, the INHIBITION amounted to 50.7%.
For `COc1ccc(-c2csc(N)c2C#N)cc1`, the INHIBITION came out at 40.9%.
In the case of `COC(=O)c1ccc(CN(C(C)C)C(C)C)o1`, the INHIBITION stood at 42.1%.
With `CN(Cc1ccccn1)CC1CCCN1c1cccnn1` (stereo unspecified), the INHIBITION was -8.11%.
The figure for `Cc1noc(OCCOc2cccc(C#N)c2)n1` is 10.7%; for `CN(CCO)Cc1nnc(C2CCN(CC3[C@H]4CNC[C@@H]34)CC2)n1C` (stereo partly specified) it is -3.55%.
As to `COCCNC(=O)Nc1ccc(-n2cncn2)c(C(F)(F)F)c1`, the INHIBITION is listed as 21.8%.
The figure for `Cc1ccc(-c2cc(CN(CC(N)=O)CC(C)C)on2)cc1` is 57.8%.
The figure for `O=C(Cc1ccc(F)cc1)NCCNc1cc(N2CCCC2)cnn1` is 34.6%; for `CNS(=O)(=O)c1ccc(CNC(=O)N(C)C(C)COC)cc1` (stereo unspecified) it is 44.9%; for `O=C(NCCN1CCOCC1)c1ccn(-c2ccccc2F)n1` it is -8.91%.
For the compound `CCOc1ccc(C(F)(F)F)cc1NC(=O)NCc1noc(C)n1`, the INHIBITION is recorded as -15%.

The record behind these values is ChEMBL document CHEMBL4513216, “Probing the Open Global Health Chemical Diversity Library for Multistage-Active Starting Points for Next-Generation Antimalarials” (ACS Infect Dis, 2020).
